# Screening results from PubChem.
# An excerpt weighted towards active compounds, which were near 1.4% of everything screened.
# RN4220 kill = S. aureus RN4220 growth inhibition; OD600, 16 h; inhibition, % (test concentration not listed); 0.33% of 330,000 active; AID 1259311; in the data active = inhibition above about 85%;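 note: plate controls were untreated cells for no effect and reference antibiotic for full effect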
# SARS 3CLpro inh = SARS-CoV 3CLpro protease inhibition. P0C6X7. recombinant SARS-CoV 3CLpro, quenched FRET peptide cleavage. inhibition, % at 6 µM. 0.14% of 290,000 active; in the data active = inhibition above about 12%
# BJeLR viability = BJeLR cell viability loss; AID 1554; BJeLR (HRASV12) viability, CellTiter-Glo ATP luminescence, 48 h; inhibition, % (test concentration not listed); 0.17% of 300,000 active; in the data active = inhibition above about 50%
# DUSP3 inh = blocks human VHR1 dual specificity phosphatase; P51452; recombinant VHR phosphatase, pNPP absorbance; inhibition, % at 13.3 µM; 0.52% of 290,000 active; in the data active = inhibition above about 50%
# Target sequence (P51452 whole entry, looked up): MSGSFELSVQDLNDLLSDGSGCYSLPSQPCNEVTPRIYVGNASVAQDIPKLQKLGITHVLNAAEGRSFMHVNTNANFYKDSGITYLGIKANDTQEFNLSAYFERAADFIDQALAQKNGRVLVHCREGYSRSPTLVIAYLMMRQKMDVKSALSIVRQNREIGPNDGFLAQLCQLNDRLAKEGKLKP
# PrPC surface inh = cell surface PrPC inhibition, primary TR-FRET screen; P04156; TR-FRET read-out; inhibition, % at 13.8 µM; 0.43% of 370,000 active; AID 720596; in the data active = inhibition above about 24%; note: 0% = median of the test wells and 100% = reference compound wells
# Sa ugtP lethal = growth inhibition of S. aureus ugtP deletion strain; AID 1259309; growth inhibition, % (no concentration beside the values); 0.54% of 330,000 active; S. aureus RN4220 ugtP deletion, OD600 growth, 16 h; in the data active = growth inhibition above about 68%;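 note: plate controls were untreated wells for no effect and antibiotic for full effect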
# Starred values were filed as active, the others as inactive; nt = no result given; + = active, no number; ! = a repeat was not active.
SMILES,RN4220 kill,SARS 3CLpro inh,BJeLR viability,DUSP3 inh,PrPC surface inh,Sa ugtP lethal
Fc1cccc(C[n+]2csc3ccccc32)c1,43,4,2,13,2,96*
COc1ccc(C2CC(=O)C=C(c3c(C)cc(C)cc3C)C2)cc1 (centres undefined),-5,nt,nt,nt,nt,72
CCOc1ccc(C2C(C#N)=C(N)SC(N)=C2C#N)cc1OC,nt,1,-2,-17,nt,nt
COC(=O)[C@@]12CCCCN1C(c1ccc(-c3ccc(Cl)c(Cl)c3)c(OC)c1)C1C(=O)N(C)C(=O)C12 (some centres undefined),4,nt,nt,nt,nt,2
Cc1ccc(C)c(N2CCN(S(=O)(=O)c3ccc4c(c3)NC(=O)CC(=O)N4)CC2)c1,23,-1,0,6,3,90*
COc1ccc(NC(=O)c2nnn(CC(=O)Nc3ccc4c(c3)OCO4)c2N)cc1OC,3,1,11,-17,-4,0
COc1cc(/C=C/c2nc3ccccc3c(=O)[nH]2)cc(Cl)c1O,-1,-2,-5,58*,4,-11
O=C(NCc1ccccc1)Nc1cccn(Cc2ccccc2)c1=O,-2,4,2,-8,10,4
Cc1ccc(-n2c(SCC(=O)Nc3cccc(S(=O)(=O)NC4=NCCCCC4)c3)nc3ccccc3c2=O)cc1C,6,-1,-3,60*,5,-1
C#CCOCCOCCOCCNc1nc(N2CCN(C(=O)C(CCC(=O)O)n3cc(C(N)CO)nn3)CC2)nc(N2CCN(C(=O)C(C(C)CC)n3cc(C(N)Cc4ccc(O)cc4)nn3)CC2)n1 (centres undefined),-2,nt,nt,nt,nt,-5
Cc1ccc(NC(=S)NN=C2CCCCc3ccccc32)cc1,94,nt,nt,nt,nt,+
COc1ccc(-c2cc(C#N)nc(N3CCN(c4ccccc4)CC3)n2)cc1,-1,-2,-7,53*,0,5
CC1=NN(c2ccccc2)C(=O)C1=Cc1cn(CCC#N)nc1-c1ccc(Cl)cc1,8,nt,nt,nt,nt,-7
CC(=O)c1ccccc1OC(=O)c1ccc(-c2ccccc2)cc1,9,nt,-13,nt,-10,100*
O=c1[nH]c2ccc(S(=O)(=O)N3CCN(c4ccccc4F)CC3)cc2s1,-12,4,-13,1,-6,101*
O=S1(=O)C=C(Sc2nc3ccccc3s2)c2ccccc21,54,2,56*,-15,nt,91*
Cc1ccc2nc(-c3ccc(NC(=S)NC4CC(C)(C)NC(C)(C)C4)cc3)sc2c1,100*,0,8,17,5,95*
CC1CCN(CCCNC(=O)C2CCC(CNS(=O)(=O)c3cccc4nsnc34)CC2)CC1 (centres undefined),0,1,-9,51*,-24,0
CN(Cc1ccccc1F)C(=O)c1ccc(Oc2ccccc2)cc1,78,1,-1,nt,2,91*
O=C(NC(CO)Cc1ccc([N+](=O)[O-])cc1)C(Cl)Cl (centres undefined),94*,3,-3,8,nt,99*
COc1ccc(N(C(=O)CCl)C(C(=O)NCCc2ccccc2)c2cccs2)cc1Cl (centres undefined),36,4,139*,4,-13,8
CCn1cc(C(=O)O)c(=O)c2cc(F)c(N3CCN(C(=S)NC(=O)c4ccccc4Br)CC3)cc21,98*,1,10,26,5,99*
Cc1ccc(NC(=O)c2ccccc2O)cc1,-11,-4,-2,54*,-6,-13
COc1ccc2c(c1)c(=O)oc1c(C)c(OCc3ccc(C(=O)O)cc3)ccc12,nt,-1,1,52*,nt,nt
COc1ccc(C2C3=C(CC(C)(C)CC3=O)Oc3ncn(Cc4ccccc4)c(=N)c32)cc1 (centres undefined),-3,0,-4,55*,0,15
SMILES,RN4220 kill,SARS 3CLpro inh,BJeLR viability,DUSP3 inh,PrPC surface inh,Sa ugtP lethal
CN(C)c1ccc2nc3ccc(=[N+](C)C)cc-3sc2c1,13,-4,nt,11,-24,-9
O=C(c1ccc2c3n(nc2c1)-c1ccccc1CO3)N1CCOCC1,nt,nt,57*,15,nt,nt
CCCCN(CCCC)c1nc(OC)nc(-n2nnc(C(C)=O)c2C)n1,31,-4,-7,29,-5,-16
CCOC(=O)C1Oc2ccccc2C(c2ccc(C)cc2)=C1C(=O)OC (centres undefined),0,nt,nt,nt,6,95*
COc1ccc(-c2csc3ncnc(N4CCN(S(=O)(=O)c5ccc(C)cc5)CC4)c23)cc1,2,nt,2,nt,-3,-12
COc1cccc(NC(=O)n2ncc3c(C)cccc32)c1,-3,-1,54*,26,3,19
COc1ccc(C2CC(=O)C=C(c3ccc(Br)c4ccccc34)C2)cc1 (centres undefined),-3,nt,nt,nt,nt,13
Cc1c(/C=N/Nc2nc3ccccc3[nH]2)c2ccccc2n1C,nt,-1,65*,4,17,nt
Cn1c(=O)[nH]c(=O)c2c1nc(N)n2Cc1ccccc1,1,-2,-1,52*,0,8
Cc1ccc(CN2CC(=O)N3C4c5cc(Cl)ccc5OCC4C(c4ccccc4)[C@]3(C)C2=O)cc1 (some centres undefined),-2,nt,nt,nt,nt,-1
O=c1[nH]c(N/N=C\c2ccc(F)cc2)nc2ccccc12,nt,-1,7,57*,-5,nt
CCN(CC)S(=O)(=O)c1ccc(NC(=O)CSc2cccc[n+]2[O-])cc1,4,0,-5,52*,nt,0
CC(C)CC(NC(=O)OC(C)(C)C)c1cn(C(CCCCNC(=O)OC(C)(C)C)C(=O)N2CCN(C(=O)OC(C)(C)C)CC2)nn1 (centres undefined),5,nt,nt,nt,nt,7
CCN1C(=O)C2C(c3ccc(OC)cc3)N3C(=O)CN(CC4CC4)C(=O)[C@@]3(C)C2C1=O (some centres undefined),0,nt,nt,nt,nt,-5
CSc1ncc(Cl)c(C(=O)NCc2cccnc2)n1,-1,3,0,52*,6,1
O=c1c(-c2nnc(SCc3ccc(Cl)c(Cl)c3)o2)cccn1Cc1ccccc1,-16,-2,8,25,1,86*
N#CC(=NNc1ccc(Cl)cc1)C(=O)c1ccsc1,100*,nt,nt,nt,nt,99*
COC(=O)C1=C(c2ccc(OC)c(OC)c2)CC2CCC1N2C(=O)NCCOc1ccc(OC)cc1 (centres undefined),2,nt,nt,nt,nt,-8
Cc1ccc(N2CC(C(=O)NCCC(C)C)CC2=O)cc1 (centres undefined),-2,3,8,13,-10,2
